Bioassay records deposited in PubChem BioAssay by National Center for Advancing Translational Sciences (NCATS).
NS1 function inh = influenza NS1 inhibition; Potency, µM (top dose mostly 46.1 µM); 270,000 compounds, 0.4% hits; calls by dose curve; note: actives are rising curves; nearly all actives have a fitted effect of over 50% in size
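Compounds were scored for reversing the slow growth caused by influenza A NS1 in S. cerevisiae, measured by optical density at 600 nm. Assay medium contained 2% galactose at pH 6.0; NS1-free yeast of the same strain were the positive control.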
CHX counter = affects cycloheximide protein synthesis inhibition readout, counter-screen; 300,000 compounds, 12% hits; max response, %; AID 2314; cell reporter, cycloheximide protein synthesis inhibition counterscreen; in the data active = max response mostly above about 13%, no sharp cut-off; inactive = mostly below about 14%; note: read at 38.3 µM for the half of the compounds with a filed dose
Pf growth 96h = P. falciparum growth inhibition at 96 hours; P. falciparum luciferase reporter growth, 96 h; Potency, µM (top dose mostly 28.7 µM), most hits filed as inhibitors; 320,000 compounds, 6.9% hits; AID 504834
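P. falciparum expressing integrated firefly luciferase grown in erythrocytes (2% hematocrit, 0.05% parasitemia final) with compounds for 96 hours at 37 C, 5% CO2. Growth inhibition read as loss of luminescence after adding luciferase detection reagent.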
Shiga toxin inh = blocks Shiga toxin action in Vero cells. 290,000 compounds, 9.2% hits. AID 2315. inhibition, % at 38.7 µM. Vero cells, Shiga toxin protein synthesis inhibition reporter; in the data active = inhibition mostly above about 28%, no sharp cut-off; inactive = mostly below about 43%
Pf growth 48h = inhibits P. falciparum growth in the first generation, 48 h; P. falciparum luciferase growth in erythrocytes, 48 h; Potency, µM (titrated, usually from 28.7 µM), usual class: inhibitors; 310,000 compounds, 5.9% hits; AID 504832
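Firefly luciferase activity from engineered P. falciparum reports growth; inhibitors lower the luminescent signal. Cultures contained 2% hematocrit erythrocytes at 0.1% final parasitemia.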
Sm TGR inh = S. mansoni TGR enzyme inhibition | Q962Y6 | purified TGR, DTNB reduction, TNB absorbance 405 nm | Potency, µM (series often up to 114 µM), hits mostly inhibitors | 360,000 compounds, 3% hits; note: nearly all actives have a fitted effect of over 60% in size
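TGR 20 nM + NADPH 100 uM (dispensed conc.), cpd preinc 15 min RT; start with NADPH (500 uM addition) then DTNB (15 mM addition). Kinetic TNB absorbance, 405 nm filter. Four-parameter Hill fit across titration.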
Numbers stand for hits; - = inactive; ? = inconclusive; . = no result shown; + = active, no number. Rows were chosen to be rich in hits. Some 21% of all compounds tested hit in one or more screens of this group. Unless noted, calls come from the whole dose curve; as a rule, active = well fitted curve in the direction sought with a large enough effect; inconclusive = small, poorly fitted or top-dose-only effect, or another doubt; inactive = no such curve, though single readings can be large; an effect the other way counts as inactive or inconclusive.

SMILES | NS1 function inh | CHX counter | Pf growth 96h | Shiga toxin inh | Pf growth 48h | Sm TGR inh
CC(C(=O)NC1C=CS(=O)(=O)C1)N1C(=O)/C(=C/c2cccc(Cl)c2)SC1=S (stereo not drawn) | - | - | - | - | - | -
O=C(Nc1ccc(-n2cccn2)cc1)C1CCCCN1Cc1cccc2cccnc12 (stereo not drawn) | - | 24.3 | ? | - | ? | -
Cc1ccc(S(=O)(=O)NCCc2nnc3ccc(SCC(=O)Nc4ccc(F)cc4F)nn23)cc1 | . | . | . | . | . | -
Cc1ccc(C)c(CN2CCN(c3ncccn3)CC2)c1 | - | - | ? | - | - | -
CSc1ccc(-c2sc(Nc3ccccc3)n[n+]2-c2ccccc2)cc1 | - | 35.5 | 1.85µM | 53.2 | ? | -
Cc1cccc(NC(=O)NNS(=O)(=O)c2ccc(F)cc2)c1 | - | - | ? | - | - | -
O=C(CN(C(=O)CNC(=O)c1cccs1)c1cccc(F)c1)NC1CCCC1 | - | - | ? | - | - | -
O=[N+]([O-])c1ccc2c(c1)nc1n2CCN(c2ccccc2)C1 | - | 37.2 | ? | 29.0 | ? | 28.2µM
NC(=NCc1ccco1)NC(=O)c1ccc(Cl)cc1 | - | 25 | - | 76 | - | -
COc1ccc(OC)c(C2Nc3c(C)cc(C)cc3-c3cc(C)nn32)c1 (stereo not drawn) | . | . | . | . | . | -
CC1=NN(C(=O)c2csc(C)c2C)C(O)(C(F)(F)F)C1 (stereo not drawn) | - | 37 | - | 47 | - | -
CN(C)c1ccc(N=Nc2ccccc2C(=O)OCC(=O)N2CCCCCC2)cc1 | - | 28 | - | 56 | - | -
Oc1ccc(-c2nccc(-c3ccc(Cl)cc3Cl)n2)cc1 | . | - | - | - | - | -
CCc1nc(CNC(=O)C2CCC(=O)N(CCc3cccc(F)c3)C2)no1 (stereo not drawn) | - | - | ? | - | - | -
CC1=NN(C(=O)c2nn(C)cc2Br)C(O)(C(F)(F)F)C1 (stereo not drawn) | - | 35 | ? | 60 | - | -
CC(=O)c1ccc(-c2cccs2)s1 | . | 24 | - | 36 | - | -
COc1cc(C)ccc1OCc1cc(C(=O)N2CCN(C3CCCCC3)CC2)no1 | - | 48 | - | 58 | - | -
Cc1cc(/C=N/NC(=O)c2cccc(F)c2)c(C)n1-c1ccccc1 | . | - | ? | - | - | -
Cc1ccc(Nc2nnc(SCC(=O)Nc3ccccc3[N+](=O)[O-])s2)cc1 | - | - | 10µM | - | - | -
COc1c(OC(C)=O)ccc(/C=N\NC(=O)c2ccc(Br)cc2)c1[N+](=O)[O-] | - | - | ? | - | - | -
COc1ccc(-c2cc(C(=O)Nc3c(C(=O)c4ccc(C)cc4)oc4ccccc34)no2)cc1 | . | . | . | . | . | -
CC(C)C[C@@H](CSc1ccc(Br)cc1)N1CCN(C)CCC1=O | ? | 39.7 | ? | 56.7 | - | ?
CCCCCn1c(SCC(=O)OCC)nc2cc(C(=O)N3CCC(C(N)=O)CC3)ccc2c1=O | - | - | - | - | - | -
CCCC(=N)C1=C(O)CC(CC(C)SCC)CC1=O (stereo not drawn) | - | - | - | - | - | -
CCN(Cc1ccncc1)Cc1c(O)ccc2cc(Br)ccc12 | . | - | 6.6µM | - | 5.9µM | 1.8µM
SMILES | NS1 function inh | CHX counter | Pf growth 96h | Shiga toxin inh | Pf growth 48h | Sm TGR inh
O=C(NCC1CCCO1)C(c1ccncc1)N(Cc1cccs1)C(=O)CN1C(=O)c2ccccc2S1(=O)=O (stereo not drawn) | - | 10.8 | - | - | - | -
CC(=O)N1CC=C2C(C#N)=C(N)C(C#N)(C#N)C(CCc3ccccc3)C2C1 (stereo not drawn) | - | - | - | - | - | 40µM
CCOC(=O)N1CCN(S(=O)(=O)c2ccc(C(=O)Nc3sc4c(c3C(N)=O)CC(C)(C)NC4(C)C)cc2)CC1 | - | - | ? | - | 11.7µM | -
O=S(=O)(c1cc(F)ccc1F)N1CCC2(CC1)OCCO2 | - | 60.0 | - | 84.6 | - | -
CC(C)C(NS(=O)(=O)c1cccc2nsnc12)C(=O)NC1CCCCC1 (stereo not drawn) | - | - | 10µM | - | - | -
CN(C(=O)c1cccc(Nc2ccc(-c3ccc4c(c3)OCCO4)nn2)c1)C1CCCCC1 | ? | 53 | - | 64 | ? | -
CC(=O)c1c(C)[nH]c(C(=O)N2c3ccccc3CC2C)c1C (stereo not drawn) | - | - | - | - | . | -
O=c1cc(Cl)[nH]c(=O)n1CCNc1ncc(C(F)(F)F)cc1Cl | - | 35.5 | - | 93.8 | - | -
CN1c2ccccc2C(C)(C)C12C=Nc1c(ccc3ccccc13)O2 (stereo not drawn) | - | 27.1 | ? | 99.4 | ? | 20µM
CCc1ccc(NC(=O)Cn2c(=O)n(CCc3ccccc3)c(=O)c3sc4ccccc4c32)cc1 | . | . | . | . | . | -
CC1CCCCN1S(=O)(=O)c1ccc(NC(=O)c2ccco2)cc1 (stereo not drawn) | - | - | 13.1µM | - | . | -
COc1ccccc1/C=C/C(=O)c1ccc(Cl)cc1 | - | 42.2 | ? | 83.1 | ? | -
CC1(C)Cc2nc3sc4c(N(CCO)CCO)nnnc4c3cc2CO1 | . | 28.8 | - | 77.8 | - | -
CCCCOc1ccc(NC(=O)CN2CCN(Cc3ccccc3)CC2)cc1 | - | - | ? | - | - | -
O=C(COC(=O)c1ccccc1NC(=O)C1CC1)c1ccc2c(c1)OCCO2 | - | 54 | ? | 75 | - | -
OCC[C@H]1C[C@@H](O)[C@H](O)[C@]2(Cc3ccccc3O2)O1 | . | . | - | . | - | -
COc1ccccc1CN(Cc1nc2ccccc2c(=O)[nH]1)C(=O)Nc1cccc(C)c1 | - | 19 | 9.3µM | 44 | . | -
COc1ccccc1OCC(O)Cn1nc(C)cc1C (stereo not drawn) | - | 54.3 | ? | 103.7 | - | -
COc1ccccc1/C=C/C(=C1/C(=O)N(c2ccccc2)N=C1C)c1ccc(C)cc1 | - | - | 11.7µM | - | - | -
Nc1cccc(C(=O)OCC(=O)c2ccccc2)c1 | - | 44 | - | + | - | -
COc1ccc(-c2cc(C(=O)Nc3c(Cl)cc(Cl)cc3Cl)c3ccccc3n2)cc1OC | - | - | ? | - | 13µM | -
COC(=O)CN=C1OC(=O)N2C(=O)C3=C4[C@@H](C[C@H]5C(=O)N(c6ccccc6)C(=O)[C@H]5[C@H]4[C@@]12Cc1ccccc1)[C@H]1C(=O)N(c2ccccc2)C(=O)[C@H]1[C@H]3C | - | - | ? | - | 12µM | -
CCOC(=O)c1c(C)[nH]c(C)c1S(=O)(=O)NC(CC)CN1CCOCC1 (stereo not drawn) | - | - | - | - | - | -
COC(=O)c1ccc(Cn2c(=O)cc(C)c3c(C)nn(C)c32)cc1 | . | . | . | . | . | -
Cc1cc(C(=O)N/N=C/c2ccc([N+](=O)[O-])cc2)c(C)o1 | - | - | - | - | - | .
SMILES | NS1 function inh | CHX counter | Pf growth 96h | Shiga toxin inh | Pf growth 48h | Sm TGR inh
CC1=C(C(=O)Nc2ccccc2)C(c2ccncc2)C(C#N)=C(SCC(=O)Nc2ccccc2)N1 (stereo not drawn) | - | - | - | - | . | -
Cc1ccc(-c2csc(Nc3ccc(S(N)(=O)=O)cc3)n2)o1 | - | - | - | - | - | 1.8µM
Cc1ccccc1Cn1nnc(-c2ccc(C(=O)O)cc2)n1 | . | - | - | - | - | -
O=C(OCC(=O)N1CCCC1)c1ccccc1C(=O)c1ccccc1 | . | . | - | . | - | -
CC(C)CCn1c(N)c(S(=O)(=O)c2cccs2)c2nc3ccccc3nc21 | - | - | ? | - | ? | -
Cn1cc([N+](=O)[O-])c(C(=O)Nc2ccn(Cc3c(F)c(F)cc(F)c3F)n2)n1 | - | - | . | - | - | -
COCCCn1c(=N)c(C(=O)NC2CCCC2)cc2c(=O)n3ccccc3nc21 | . | . | . | . | . | -
CC(C)C(CCNC(=O)CC(Cc1ccccc1)c1ccco1)c1ccco1 (stereo not drawn) | - | 22 | 13µM | - | ? | ?
